The source made the active and inactive calls. The calls were made as follows: active = hit-call score of the fitted dose curve at least 0.9, where 1 is the maximum; inactive = score below 0.9.
target: rat Vesicular Monoamine Transporter (VMAT2), Slc18a2 (gene 25549) (UniProt Q01827); assay: ERF_TW_TR_rSLC18A2: Eurofins (ERF) Radioligand Binding LeadHunter Assay for rat Vesicular Monoamine Transporter (VMAT2) Antagonism
Protocol: ERF_TW_TR_rSLC18A2 is a biochemical, single-readout assay that uses extracted gene-proteins in a cell-free assay. Measurements were taken 0.5 hour after chemical dosing in a 96-well plate. See VMAT2 Rat Vesicular Monoamine Transporter Binding (Antagonist Radioligand) Assay, Panlabs.ERF_TW_TR_rSLC18A2 is an assay component calculated from the ERF_TW_TR_rSLC18A2 assay. It is designed to measure radioligand binding using a type of binding reporter as detected by scintillation counting with radiometry technology.Data from the assay component ERF_TW_TR_rSLC18A2 was analyzed at the assay endpoint, ERF_TW_TR_rSLC18A2, in the positive analysis fitting direction relative to DMSO as the negative control and baseline of activity. Using a type of binding reporter, loss-of-signal activity can be used to understand changes in transporter binding as they relate to gene SLC18A2. To generalize the intended target to other relatable targets, this assay endpoint is annotated to the transporter intended target family, where the subfamily is vesicular transporter.
This assay measures binding of [3H]Dihydrotetrabenazine to sites associated with the vesicular monoamine uptake transporter. […] Membranes are filtered and washed, the filters are then counted to determine [3H]Dihydrotetrabenazine specifically bound. […]

Sequence of rat Vesicular Monoamine Transporter (VMAT2), Slc18a2 (gene 25549) (Q01827 whole entry, looked up): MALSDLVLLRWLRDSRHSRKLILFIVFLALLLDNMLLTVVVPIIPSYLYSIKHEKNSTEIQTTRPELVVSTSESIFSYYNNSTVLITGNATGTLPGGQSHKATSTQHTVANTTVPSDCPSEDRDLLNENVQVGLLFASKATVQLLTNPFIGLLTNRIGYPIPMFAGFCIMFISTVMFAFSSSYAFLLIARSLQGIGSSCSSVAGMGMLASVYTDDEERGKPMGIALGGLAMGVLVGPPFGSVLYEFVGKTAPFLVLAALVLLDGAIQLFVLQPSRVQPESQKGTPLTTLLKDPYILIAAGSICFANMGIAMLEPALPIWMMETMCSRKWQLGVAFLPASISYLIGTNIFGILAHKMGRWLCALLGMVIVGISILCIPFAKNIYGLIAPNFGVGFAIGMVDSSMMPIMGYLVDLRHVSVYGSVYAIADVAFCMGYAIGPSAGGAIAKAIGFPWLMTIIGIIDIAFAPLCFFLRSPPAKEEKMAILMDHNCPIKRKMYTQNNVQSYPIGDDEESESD

| Compound | AC50 |
| --- | --- |
| O=C(/C=C/c1ccc(O)cc1)CC(=O)/C=C/c1ccc(O)cc1 | 283 nM (active) |
| COc1cc(CCC(=O)CC(=O)CCc2ccc(O)c(OC)c2)ccc1O | 5000 nM (active) |
